Experimental data taken from PubChem BioAssay (NCI).
This is part of a sample that, as a whole, favours compounds with a hit. Of some 83,000 tested, about 20% had one in any assay.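 Each cell line was grown in a 96-well plate and treated with one concentration of compound for 48 hours. Values below 10 were considered active.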 Unmarked numbers belong to inactive results. Active and inactive are the calls of the source.

Columns and labels:
Experiment in all cases: NCI-60 one-dose screen, 48 h (100 = growth as untreated, 0 = no growth, -100 = all killed)
[1] = test system: NCI-H23 lung; conditions: 10 µM unless noted
[2] = test system: NCI-H226 lung; conditions: 10 µM unless noted
[3] = test system: NCI-H322M lung; conditions: 10 µM unless noted
[4] = test system: HOP-62 NSCLC; conditions: 10 µM unless noted
[5] = test system: NCI-H460 lung; conditions: 10 µM unless noted
[6] = test system: HOP-92 NSCLC; conditions: 10 µM unless noted
[7] = test system: NCI-H522 lung; conditions: 10 µM unless noted
[8] = test system: A549/ATCC NSCLC; conditions: 10 µM unless noted
[9] = test system: 786-0 renal; conditions: 10 µM unless noted
[10] = test system: COLO 205 colon; conditions: 10 µM unless noted
[11] = test system: DU-145 prostate; conditions: 10 µM unless noted
[12] = test system: K-562 leukemia; conditions: 10 µM unless noted
[13] = test system: MALME-3M melanoma; conditions: 10 µM unless noted
[14] = test system: MDA-MB-231 breast; conditions: 10 µM unless noted
[15] = test system: SF-268 CNS; conditions: 10 µM unless noted
[16] = test system: SF-295 CNS; conditions: 10 µM unless noted
[17] = test system: SF-539 CNS; conditions: 10 µM unless noted
[18] = test system: M14 melanoma; conditions: 10 µM unless noted
[19] = test system: RXF 393 renal; conditions: 10 µM unless noted
[20] = test system: UACC-257 melanoma; conditions: 10 µM

| SMILES | growth [1] [%] | growth [2] [%] | growth [3] [%] | growth [4] [%] | growth [5] [%] | growth [6] | growth [7] | growth [8] [%] | growth [9] [%] | growth [10] | growth [11] [%] | growth [12] | growth [13] | growth [14] [%] | growth [15] [%] | growth [16] [%] | growth [17] [%] | growth [18] | growth [19] [%] | growth [20] [%] |
| --- | --- | --- | --- | --- | --- | --- | --- | --- | --- | --- | --- | --- | --- | --- | --- | --- | --- | --- | --- | --- |
| COc1cccc2cc(-c3cc4ccccc4[nH]3)c(=NC(=O)c3ccc(Cl)cc3)oc12 | 40.2 | 83.2 | 93.3 | 57.7 | 85.3 | -0.489% (active) | 9.69% (active) | 65.5 | 69.5 | 100% | 85.5 | 39.7% | 58.5% | 54.3 | 53.5 | 67.3 | 58.2 | -28.9% (active) |  |  |
| O=c1oc2c([nH]c3ccc4ccccc4c32)c2ccccc12 | 93.6 | 104 | 101 | 103 | 112 | 90.2% | 102% | 134 | 102 | 108% | 106 | 124% | 115% | 112 | 115 | 99.6 | 102 | 109% |  |  |
| Clc1nc2ccccc2nc1CI | 86 | 68.2 | 89.9 | 105 | 108 | 90.9% | 3.79% (active) | 117 | 101 | 120% | 109 | 21.3% | 49.5% |  | 113 | 95.8 | 97.8 |  | 94.9 | 119 |
| O=S(=O)(NCCCNc1nccc(-c2c(-c3ccc(F)c(O)c3)nc3sccn23)n1)c1ccc(Cl)cc1 | 80 | 104 | 98.6 | 96.6 | 86.3 | 74.3% | 57.5% | 76.9 | 110 | 42.6% | 87.4 | 44.2% | 2.69% (active) | 66.4 | 82.8 | 106 | 103 | 18.1% |  |  |
| CCN1C(=O)N(CC)C2Nn3c(s/c(=C\c4cccc(F)c4)c3=O)=NC21 (stereo unspecified) | 62.7 | 96.1 | 96.6 | 68.1 | 53.9 | 49.1% | 64.4% | 72.5 | 77.5 | 70.7% | 59.1 | 26.8% | 72.3% | 66.5 | 76.1 | 61.1 | 68.3 | 89.6% |  |  |
| Cc1oc2nc[nH]c(=O)c2c1C(=O)/C=C/c1ccc(Cl)cc1Cl | 90 | 107 | 92.4 | 92.6 | 93.4 | 95.5% | 39.1% | 78.7 | 83.8 | 107% | 78.2 | 17.8% | 99.9% | 89 | 94.6 | 104 | 93.3 | 93.9% |  |  |
| O=C1Nc2cc(Cl)ccc2Oc2cc(Oc3ccccc3)ccc21 | 54.8 | 72.3 | 76.2 | 64.1 | 25.1 | 115% | 45.1% | 62.2 | 74.3 | 45.2% | 71.5 | 25.5% | 87.1% | 63.9 | 63 | 49 | 64.7 | 41.1% |  |  |
| CCC(c1ccc(OC)cc1)C(CC)c1ccc(OCC[N+](C)(C)C)cc1 (stereo unspecified) | 48.8 | 49.8 | 89.6 | 73.9 | 59 | 9.93% (active) | 35% | 74.3 | 88 | -74.7% (active) | 91.9 | 24.7% | 58% |  | 40.8 | 78.6 | 41.9 |  | 99.6 |  |
| C#CCN1C(=O)/C(=c2\sc3n(c2=O)NC2C(N=3)N(CC)C(=O)N2CC)c2ccccc21 (stereo unspecified) | 54.1 | 87.4 | 95.8 | 80.9 | 99.2 | 76.4% | 52.4% | 85.6 | 61.2 | 37.1% | 41 | 3.27% (active) | 51.5% | 69.9 | 75.5 | 86.7 | 38.7 | 80.7% |  |  |
